Assay [1] in a line: compounds binding Alexa647 anti-His antibody – biochemical, small-molecule microarray, 635 nm fluorescence, artefact control for SMM control protein annotation, primary screen (AID 1128).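 Also: score merges feature fluorescence with signal-to-noise for each printed compound spot.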 To be noted: higher = more signal.
In assay [2] the test system is Human papillomavirus type 1a E7 protein (residues 1-88). In words: HPV1a E7 small-molecule binders, primary screen, biochemical, small-molecule microarray, residues 1-88, 635 nm (AID 1129). To be noted: small-molecule microarray binding, fluorescence 635 nm; higher = more signal.
Assay [3] concerns the target Focal adhesion kinase 1 (Homo sapiens) (UniProt Q05397). Nature of the assay: PTK2 protein binding on printed compound slides – biochemical, small-molecule microarray, 635/667 nm fluorescence, BSA, DTT, primary screen (AID 1130).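 Also: composite of spot emission at 667 nm and signal to noise over triplicate slides.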 To be noted: 635 nm fluorescence, higher = more signal.
The test system of assay [4] is Fibrinogen (Alexa647-labelled). Nature of the assay: Alexa647-fibrinogen binding to printed small molecules – biochemical, small-molecule microarray, 635/667 nm fluorescence, artefact control for SMM control-protein annotation, profiling panel (AID 1131).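 Also: z-score merges 667 nm fluorescence with per-spot signal-to-noise over triplicate slides.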 To be noted: fibrinogen-A647 binding fluorescence, higher = more signal.
The target of assay [5] is Follistatin (Homo sapiens) (UniProt P19883). In words: FST protein binding to printed compounds – biochemical, small-molecule microarray, 635/667 nm fluorescence, primary screen (AID 1132). To be noted: 635 nm fluorescence, higher = more signal.
Assay [6] deals with Fibroblast growth factor 2 (Homo sapiens) (UniProt P09038). In words: basic fibroblast growth factor binding to printed compounds – biochemical, small-molecule microarray, 635/667 nm fluorescence, primary screen (AID 1133). To be noted: FGF2, fluorescence 635/667, higher = more signal.
Assay [7] can be described thus: JC-1 mitochondrial potential readout, lung cancer cells – cell-based, A549, JC-1 fluorescence, basal, 24 h, 100 nL, profiling panel (AID 1138).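 Also: A549 lung adenocarcinoma cells under basal conditions with no added stimulus; test concentration not given here.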 To be noted: higher = more signal.
Assay [8] deals with Lefty1. Nature of the assay: Lefty1 protein binding to printed compounds – biochemical, small-molecule microarray, 635/667 nm fluorescence, primary screen (AID 1139). To be noted: fluorescence 635/667, higher = more signal.
Assay [9] has as its system wheat germ agglutinin (Triticum aestivum), Alexa647-labelled. In words: Alexa647-WGA lectin binding to printed small molecules – biochemical, small-molecule microarray, 635/667 nm fluorescence, artefact control for SMM control-protein annotation, profiling panel (AID 1140).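 Also: score merges 667 nm feature emission with signal to noise over triplicate slides.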 To be noted: WGA-A647 binding, 635 nm fluorescence, higher = more signal.
For assay [10], the target named is Luciferin 4-monooxygenase (Photinus pyralis) (UniProt P08659). Nature of the assay: inhibition of purified Photinus pyralis luciferase – biochemical, luminescence, purified enzyme, 2006 set, primary screen (AID 1141).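 Also: cell-free assay with purified firefly luciferase at 100 ng per well in PBS; test concentration not given here.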 To be noted: purified firefly luciferase, SteadyGlo luminescence, 30 min; higher = more signal, called active from +8 up or from −8 down.
For assay [11], the system named is Wnt5a (protein binding on small-molecule microarray). In words: small molecules binding Wnt5a protein – biophysical, small-molecule microarray, 635/667 nm fluorescence, primary screen (AID 1142).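 Also: fluorescence read at 667 nm with signal to noise per printed feature.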 To be noted: 635 nm fluorescence, higher = more signal.
Assay [12] in a line: ATP-based viability of Huh7 replicon cells – cell-based, CellTiter-Glo luminescence, basal, 48 h, cytotoxicity control for HCV replication inhibitor project, primary screen (AID 1143).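 Also: Huh7 hepatoma cells carrying a hepatitis C replication reporter with no stimulus; test concentration not given here.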 To be noted: higher = more signal, called active from +8 up or from −8 down. (Replicon systems follow genome replication, usually without infectious particles.)
Assay [13] can be described thus: Pseudomonas biofilm growth suppression – PAO1 strain, BacTiter-Glo luminescence, LB-PBS, primary screen (AID 1144). To be noted: P. aeruginosa PAO1 biofilm, 12 h, higher = more signal.
Assay [14] in a line: basal CRE-LacZ reporter activity in PC12 – cell-based, unstimulated, primary screen (AID 1145). To be noted: no forskolin, luminescence, 4.5 h, higher = more signal, called active from +8 up or from −8 down.
A short description of assay [15]: forskolin-driven CRE-LacZ activity in PC12 – cell-based, CRE-LacZ reporter, forskolin-stimulated, primary screen (AID 1146).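 Also: PC12 cells with 6xCRE LacZ reporter stimulated by forskolin 10 µM; beta-galactosidase reporter signal reflecting CREB driven transcription.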 To be noted: luminescence, 4.5 h, higher = more signal, called active from +8 up or from −8 down.
The target of assay [16] is Streptavidin (Streptomyces avidinii) (UniProt P22629). In words: compounds binding control protein streptavidin – biophysical, small-molecule microarray, 635/667 nm fluorescence, artefact control for SMM compound annotation, primary screen (AID 1147).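 Also: signal reflects streptavidin binding to arrayed compounds as a control protein.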 To be noted: higher = more signal.
Assay [17] can be described thus: probe aInhba binding on compound microarray – biochemical, small-molecule microarray, 635/667 nm fluorescence, primary screen (AID 1148).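 Also: score merges 667nm spot fluorescence with signal-to-noise for antibody binding to printed compounds.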 To be noted: higher = more signal.
Assay [18] has as its target Torsin-1A (Homo sapiens) (UniProt O14656). In words: TOR1A wild-type binding on microarray – cell lysate, small-molecule microarray, lysate, 635/667 nm, primary screen (AID 1149). To be noted: COS7 hTOR1A-WT lysate, 635 nm fluorescence, higher = more signal.
For assay [19] the target is unchanged. In words: torsin A mutant lysate binding on microarrays – cell lysate, small-molecule microarray, COS7 lysate, 635/667 nm fluorescence, primary screen (AID 1150).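 Also: score pools 667 nm emission and signal to noise measuring lysate protein binding.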 To be noted: COS7 hTOR1A mutant lysate, 635 nm fluorescence, higher = more signal.
Assay [20] has as its system Sonic hedgehog protein (Shh). Nature of the assay: Sonic hedgehog microarray binding compounds – biochemical, small-molecule microarray, 635/667 nm fluorescence, primary screen (AID 1151).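 Also: Shh protein binding to compounds spotted on small-molecule microarray slides; score combines spot fluorescence intensity with signal-to-noise across triplicate slides.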 To be noted: 635 nm fluorescence, higher = more signal.

Activity calls are given as the source filed them. Unless noted, no rule for the calls is given here.

The values below come from PubChem BioAssay.

Torsin-1A (Homo sapiens), sequence (O14656 whole entry, looked up): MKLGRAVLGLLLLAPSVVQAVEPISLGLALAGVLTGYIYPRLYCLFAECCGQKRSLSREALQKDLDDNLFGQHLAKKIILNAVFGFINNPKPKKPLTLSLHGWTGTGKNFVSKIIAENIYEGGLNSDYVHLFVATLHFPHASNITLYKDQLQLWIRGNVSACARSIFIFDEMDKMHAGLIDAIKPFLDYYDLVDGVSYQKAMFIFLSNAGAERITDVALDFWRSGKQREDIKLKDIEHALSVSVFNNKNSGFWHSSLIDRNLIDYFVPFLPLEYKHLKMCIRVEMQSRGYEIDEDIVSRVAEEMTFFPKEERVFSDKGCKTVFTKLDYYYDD
Luciferin 4-monooxygenase (Photinus pyralis), sequence (P08659 whole entry, looked up): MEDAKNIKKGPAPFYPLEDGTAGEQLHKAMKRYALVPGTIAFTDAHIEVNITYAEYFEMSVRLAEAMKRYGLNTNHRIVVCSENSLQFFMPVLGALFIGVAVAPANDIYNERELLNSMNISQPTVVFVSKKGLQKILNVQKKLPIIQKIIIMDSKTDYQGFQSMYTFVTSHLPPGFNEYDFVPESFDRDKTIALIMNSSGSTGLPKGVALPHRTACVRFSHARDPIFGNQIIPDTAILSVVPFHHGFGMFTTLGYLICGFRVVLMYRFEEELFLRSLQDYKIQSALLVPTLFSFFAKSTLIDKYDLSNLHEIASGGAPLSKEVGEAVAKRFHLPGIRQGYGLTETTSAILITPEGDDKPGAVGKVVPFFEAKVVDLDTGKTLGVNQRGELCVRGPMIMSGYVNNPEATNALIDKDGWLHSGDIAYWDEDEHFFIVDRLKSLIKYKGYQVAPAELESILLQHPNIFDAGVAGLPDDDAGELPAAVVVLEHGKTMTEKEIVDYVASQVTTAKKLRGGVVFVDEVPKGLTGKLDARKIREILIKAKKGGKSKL
Focal adhesion kinase 1 (Homo sapiens), sequence (Q05397 whole entry, looked up): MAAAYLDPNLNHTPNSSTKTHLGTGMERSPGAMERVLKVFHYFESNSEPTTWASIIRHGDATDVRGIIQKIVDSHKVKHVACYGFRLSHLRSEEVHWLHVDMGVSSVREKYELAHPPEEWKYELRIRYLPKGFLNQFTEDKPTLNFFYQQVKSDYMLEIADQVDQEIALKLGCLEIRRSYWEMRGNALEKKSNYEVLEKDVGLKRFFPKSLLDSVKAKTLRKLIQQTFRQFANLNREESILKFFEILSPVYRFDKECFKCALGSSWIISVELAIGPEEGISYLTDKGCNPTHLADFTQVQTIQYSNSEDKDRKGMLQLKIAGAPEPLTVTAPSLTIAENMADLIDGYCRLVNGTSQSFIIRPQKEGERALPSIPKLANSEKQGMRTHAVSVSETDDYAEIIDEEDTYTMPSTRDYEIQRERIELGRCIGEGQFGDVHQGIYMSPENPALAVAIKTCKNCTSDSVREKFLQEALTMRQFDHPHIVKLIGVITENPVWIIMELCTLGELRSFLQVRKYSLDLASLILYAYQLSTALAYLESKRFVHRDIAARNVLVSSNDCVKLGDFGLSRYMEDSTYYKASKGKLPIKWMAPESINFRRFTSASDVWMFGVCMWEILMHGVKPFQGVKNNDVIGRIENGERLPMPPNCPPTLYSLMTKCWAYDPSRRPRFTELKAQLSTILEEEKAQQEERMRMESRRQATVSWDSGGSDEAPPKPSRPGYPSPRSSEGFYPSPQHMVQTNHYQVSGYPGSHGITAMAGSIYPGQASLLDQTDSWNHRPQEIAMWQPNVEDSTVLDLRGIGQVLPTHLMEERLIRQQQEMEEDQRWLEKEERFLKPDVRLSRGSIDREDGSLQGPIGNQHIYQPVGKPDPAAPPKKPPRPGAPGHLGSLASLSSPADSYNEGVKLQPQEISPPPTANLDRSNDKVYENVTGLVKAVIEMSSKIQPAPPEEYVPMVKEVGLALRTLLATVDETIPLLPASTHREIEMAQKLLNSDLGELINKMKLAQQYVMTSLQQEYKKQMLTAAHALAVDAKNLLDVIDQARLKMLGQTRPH
Streptavidin (Streptomyces avidinii), sequence (P22629 whole entry, looked up): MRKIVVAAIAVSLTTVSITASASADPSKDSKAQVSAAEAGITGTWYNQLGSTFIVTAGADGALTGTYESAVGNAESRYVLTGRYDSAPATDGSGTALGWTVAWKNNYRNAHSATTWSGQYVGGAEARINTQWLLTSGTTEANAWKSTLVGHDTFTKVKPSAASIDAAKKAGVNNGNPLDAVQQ
Follistatin (Homo sapiens), sequence (P19883 whole entry, looked up): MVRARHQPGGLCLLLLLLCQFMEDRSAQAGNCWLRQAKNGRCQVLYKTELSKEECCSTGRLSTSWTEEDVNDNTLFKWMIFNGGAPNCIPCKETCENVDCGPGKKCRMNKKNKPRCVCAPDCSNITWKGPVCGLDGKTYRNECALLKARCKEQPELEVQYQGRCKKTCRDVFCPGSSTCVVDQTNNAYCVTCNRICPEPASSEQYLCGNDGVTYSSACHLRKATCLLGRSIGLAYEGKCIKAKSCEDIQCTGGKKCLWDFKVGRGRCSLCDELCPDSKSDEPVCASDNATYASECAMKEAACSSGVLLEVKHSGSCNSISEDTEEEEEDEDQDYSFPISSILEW
Fibroblast growth factor 2 (Homo sapiens), sequence (P09038 whole entry, looked up): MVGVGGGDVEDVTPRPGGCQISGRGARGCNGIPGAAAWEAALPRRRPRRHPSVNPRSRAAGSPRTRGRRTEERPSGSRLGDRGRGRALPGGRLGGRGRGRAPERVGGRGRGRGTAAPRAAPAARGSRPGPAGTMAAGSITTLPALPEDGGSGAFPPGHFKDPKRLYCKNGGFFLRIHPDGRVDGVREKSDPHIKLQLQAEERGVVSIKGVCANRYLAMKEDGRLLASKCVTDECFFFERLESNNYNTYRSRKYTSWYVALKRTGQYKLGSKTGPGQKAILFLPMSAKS

Consider `CCOC(=O)C1=C[C@@H](c2ccccc2)N(S(=O)(=O)c2ccc(C)cc2)[C@H]1c1ccccc1Cl`, for which the composite z-score in assay [1] came to 0.857; in [2], 1.17; in assay [3], 1.6; in [4], 0.86; in assay [5], 0.761; in [6], 0.414. In addition, the composite z-score is 0.838 in [8]; 0.778 in assay [9]; 0.387 in [11]; 1.6 in assay [16]; -0.0221 in assay [17]; 0.888 in assay [18]. Also, the composite z-score was determined as 0.273 in [19] and 0.844 in [20]. Besides, the z-score was 1.53 in assay [7]; 0.86 (inactive) in assay [10]; -3.97 (inactive) in assay [12]; 0.533 (inactive) in assay [13]; -0.312 (inactive) in assay [14]; 0.343 (inactive) in assay [15].

In the case of `CCOC(=O)C[C@H]1[C@H](OC(=O)Cc2ccc3c(c2)OCO3)[C@@H](NC(=O)Cc2ccc(OC)cc2)c2cc(OCCCO)ccc2N1C(=O)c1ccc2ccccc2n1`, the composite z-score in assay [1] is 0.0036; in [2], 0.383; in assay [3], -0.345; in [4] it was 0.172; in assay [5], 0.147; in assay [6], 0.211. Further, the composite z-score in assay [8] was 0.168; in assay [9] it was -0.119; in [11], -0.223; in assay [16], 0.0739; in assay [17], -0.0547; in [18] it was 0.183. Further, the composite z-score in assay [19] turned out to be 0.714; in assay [20], 0.492. In addition, the z-score in [7] was 2.69; in assay [10] it was -1.7 (inactive); in assay [12], -0.823 (inactive); in [13], -0.687 (inactive); in assay [14], 10.1 (active); in assay [15], -1.24 (inactive).

Take `COC1OC[C@]2(C)[C@H]3C4=C(CN2C(=O)OC(C)(C)C)[C@H](C)C(CO)C(CO)C4CC[C@@H]13` (stereo not given in full): the composite z-score in assay [1] was 2.1; in assay [2], 1.24; in assay [3], 1.14; in assay [4], 0.998; in assay [5] it was 1.05; in assay [6], -0.636. The composite z-score in [8] was -0.664; in assay [9], 1.41; in assay [11], 0.987; in [16], 2.17; in assay [17], 0.109; in assay [18], 0.288. Further, the composite z-score was 0.86 in assay [19] and -0.0425 in [20]. Also, the z-score in [7] is 2.03; in assay [10], 0.0207 (inactive); in assay [12] it was -0.14 (inactive); in assay [13], 0.326 (inactive); in [14], 0.197 (inactive); in assay [15], 0.212 (inactive).

For `COc1ccccc1CN1C(=O)c2ccccc2[C@@]2(Cc3ccccc3N(CC(F)(F)F)C2=O)[C@@H]1c1ccc(CO)cc1`, the composite z-score in [1] was -0.0478; in assay [2], 0.232; in assay [3] it was 0.205; in assay [4] it was 0.049; in assay [5], 0.666; in assay [6], 0.731. The composite z-score in assay [8] is 0.292; in assay [9], -0.0716; in [11], 0.0586; in assay [16], 0.276; in assay [17], 0.173; in assay [18], -0.116. The composite z-score in assay [19] was -0.33; in [20] it was 0.53. Further, the z-score was -0.0896 in assay [7]; 0.962 (inactive) in assay [10]; 0.338 (inactive) in [12]; 0.126 (inactive) in assay [13]; 1.24 (inactive) in assay [14]; -0.173 (inactive) in assay [15].

For the molecule `COC(=O)c1c(CC[C@@H](CO)NC(=O)N[C@H](Cn2cc(C3(O)CCCCC3)nn2)C(C)C)oc(C(C)=O)c1C(=O)OC`, the composite z-score is 1.56 in [1]; 0.737 in assay [2]; -0.0722 in assay [3]; 0.627 in assay [4]; 1.23 in [5]; 1.26 in [6]. In addition, the composite z-score in [8] is 1.23; in [9], 0.947; in [11], 0.359; in [16], 1.31; in assay [17], -0.0523; in assay [18], 0.881. The results for the composite z-score in [19] and in [20] were 0.756 and 1.59, respectively. Moreover, the z-score was 0.131 in assay [7]; -0.0595 (inactive) in [10]; -2.81 (inactive) in assay [12]; -0.875 (inactive) in assay [13]; 1.34 (inactive) in assay [14]; -1.13 (inactive) in assay [15].
